Data as given in PubChem BioAssay (Tox21).
“And” between values parts separate entries of the source, which are not always exact repeats. Equal entries are not always repeated. A number with no mark means an inactive call. Inconclusive results are not listed. A call without a number means that no potency is given here. The source made the active and inactive calls. Unless noted, the call rests on the fitted dose curve; in most records, active means well fitted curve in the direction sought with a large enough effect in the repeat runs; inconclusive means weak or mixed curves; inactive means no such curve, though single readings can be large; an effect the other way counts as inactive or inconclusive.

Experiments:
[1] = Human pregnane X receptor (PXR) small molecule agonists, qHTS cell viability counter screen (AID 1346977); further: nearly all actives have a fitted effect of over 50% in size; further: potency means the concentration at half of the fitted maximal effect
How it was run: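 HepG2 cells stably carrying the PXR-Luc reporter are cultured with 5% charcoal-stripped FBS and treated with compounds for 24hr. CellTiter-Fluor is added at 23hr and fluorescence is read after 1hr.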

[2] = Caspase-3/7 induction in HepG2 cells by small molecules, qHTS assay (AID 1346978); further: nearly all actives have a fitted effect of over 15% in size
How it was run: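 Caspase-3/7 induction was measured by Caspase-Glo 3/7 luminescence (30 min, room temperature) after a 17 hr compound exposure of wild-type HepG2 cells seeded at 2,000 per well and pre-incubated 5 hr.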

[3] = Caspase-3/7 induction in CHO-K1 cells by small molecules, qHTS cell viability counter screen (AID 1346979); further: nearly all actives have a fitted effect of over 35% in size; further: potency means the concentration at half of the fitted maximal effect
How it was run: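 Seeding: 1,500 CHO-K1 cells/well. Rest: 5hr, 37C. Treatment: compounds in DMSO, 16hr. Read: CellTiter-Fluor, 1hr, fluorescence.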

[4] = Caspase-3/7 induction in CHO-K1 cells by small molecules, qHTS assay (AID 1346980); further: nearly all actives have a fitted effect of over 15% in size
How it was run: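 Luminescent Caspase-Glo 3/7 read (30min, room temperature) quantified apoptosis induction. Cells were wild-type CHO-K1, treated with compound for 17hr at 37 C and 5% CO2.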

[5] = Caspase-3/7 induction in HepG2 cells by small molecules, qHTS cell viability counter screen (AID 1346981); further: nearly all actives have a fitted effect of over 30% in size; further: potency means the concentration at half of the fitted maximal effect
How it was run: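 Counter screen for cytotoxicity: HepG2 exposed 16 hr to compounds, then CellTiter-Fluor viability signal (fluorescence, 1 hr reagent incubation).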

[6] = target: Voltage-gated inwardly rectifying potassium channel KCNH2 (Homo sapiens) (UniProt Q12809); experiment: Human Ether-a-go-go-Related Gene (hERG) channel small molecule antagonists: fluorescence cell-based qHTS assay (AID 1671200); further: nearly all actives have a fitted effect of over 50% in size; further: potency means the concentration at half of the fitted maximal effect
How it was run: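 First, 1000 cells per well are seeded and cultured overnight at 37 C. Next, FluxOR II dye is loaded for 1 h at room temperature, protected from light. After 10 more minutes, stimulus is added and fluorescence is read.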

[7] = target: Acetylcholinesterase (Homo sapiens) (UniProt P22303); experiment: Acetylcholinesterase (AChE) small molecule antagonists: colormetric cell-based qHTS assay (AID 1347395; calls by dose curve; further: nearly all actives have a fitted effect of over 30% in size; further: potency means the concentration at half of the fitted maximal effect)
How it was run: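 Quantitative HTS in attached SH-SY5Y cells: 30 min compound exposure, then 90 min with acetylthiocholine and DTNB at 37 C; colour from thiocholine reports AChE activity.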

[8] = target: Acetylcholinesterase (Homo sapiens) (UniProt P22303); experiment: Acetylcholinesterase (AChE) small molecule antagonists: enzyme-based qHTS assay (AID 1347397; calls by dose curve; further: nearly all actives have a fitted effect of over 55% in size; further: potency means the concentration at half of the fitted maximal effect); settings: Potency: AChE enzyme activity inhibition; outcome: AChE enzyme activity inhibition
How it was run: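 rhAChE 50 mU/mL (dispensed) + cpd or DMSO, 30 min RT; add DTNB/acetylthiocholine cocktail, 10 min RT; colorimetric thiocholine readout. qHTS, 1536-well format.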

[9] = target: Acetylcholinesterase (Homo sapiens) (UniProt P22303); experiment: Acetylcholinesterase (AChE) small molecule antagonists: fluorescence cell-based qHTS assay (AID 1347398; calls by dose curve; further: nearly all actives have a fitted effect of over 50% in size); settings: Potency: AChE activity; outcome: AChE activity
How it was run: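 Read-out is Thiolite Green fluorescence at Ex/Em = 490/520 nm, formed by reaction with thiocholine released when cellular AChE in SH-SY5Y cells hydrolyzes acetylthiocholine. Compounds were preincubated 30 min at 37 C before substrate.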

[10] = target: Acetylcholinesterase (Homo sapiens) (UniProt P22303); experiment: Acetylcholinesterase (AChE) small molecule antagonists: enzyme-based qHTS assay with human liver microsomes (AID 1347399; calls by dose curve; further: nearly all actives have a fitted effect of over 60% in size); settings: Potency: qHTS inhibition; outcome: qHTS inhibition
How it was run: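 Recombinant human AChE (50 mU/mL in the enzyme mix) and human liver microsomes (0.25 mg/mL final) were preincubated with compound and NADPH (0.25 mg/mL final) for 30 min at 37 C. Acetylthiocholine/DTNB was then added; thiocholine was read colorimetrically after 10 min at room temperature.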

[11] = target: Cytochrome P450 2D6 (Homo sapiens) (UniProt P10635); experiment: Cytochrome P450 Family 2 Subfamily D Member 6 (CYP2D6) small molecule antagonists: luciferase reporter qHTS assay (AID 1671196); further: nearly all actives have a fitted effect of over 50% in size; further: potency means the concentration at half of the fitted maximal effect
How it was run: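 Inhibition of CYP2D6 was gauged by loss of luminescence, since light produced tracks the luciferin generated from a proluciferin substrate. A 10 min room-temperature preincubation preceded 1 h NADPH-supported turnover.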

[12] = target: Cytochrome P450 2C19 (Homo sapiens) (UniProt P33261); experiment: Cytochrome P450 Family 2 Subfamily C Member 19 (CYP2C19) small molecule antagonists: luciferase reporter qHTS assay (AID 1671197); further: nearly all actives have a fitted effect of over 65% in size; further: potency means the concentration at half of the fitted maximal effect
How it was run: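 Relative luminescence units recorded 20 min after the detection reagent stopped a 1 h, 37C CYP2C19 reaction on proluciferin substrate, which was started by NADPH regeneration following 10 min room-temperature compound preincubation; ketoconazole positive control.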

[13] = target: Cytochrome P450 2C9 (Homo sapiens) (UniProt P11712); experiment: Cytochrome P450 Family 2 Subfamily C Member 9 (CYP2C9) small molecule antagonists: luciferase reporter qHTS assay (AID 1671198); further: nearly all actives have a fitted effect of over 50% in size; further: potency means the concentration at half of the fitted maximal effect
How it was run: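 Enzyme-substrate mix preincubated with compound 10 min at room temperature; reaction started with NADPH regeneration solution, 1 h 37C. Luminescent luciferin product read after 20 min detection reagent.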

[14] = target: Cytochrome P450 3A4 (Homo sapiens) (UniProt P08684); experiment: Cytochrome P450 Family 3 Subfamily A Member 4 (CYP3A4) small molecule antagonists: luciferase reporter qHTS assay (AID 1671201); further: nearly all actives have a fitted effect of over 50% in size; further: potency means the concentration at half of the fitted maximal effect
How it was run: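 Enzyme and proluciferin substrate are mixed with test chemicals for 10 min, then NADPH regeneration system drives turnover for 1 h at room temperature. A detection reagent halts the reaction; luminescence after 20 min gives relative activity.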

[15] = target: Cytochrome P450 1A2 (Homo sapiens) (UniProt P05177); experiment: Cytochrome P450 Family 1 Subfamily A Member 2 (CYP1A2) small molecule antagonists: luciferase reporter qHTS assay (AID 1671199); further: nearly all actives have a fitted effect of over 50% in size; further: potency means the concentration at half of the fitted maximal effect
How it was run: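 Signal from luciferin formed by CYP1A2 from a proluciferin substrate is read as luminescence, expressed in relative luminescence units. Compounds sit with enzyme 10 min, NADPH-driven reaction runs 1 h, all at room temperature.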

[16] = target: Nuclear receptor subfamily 1 group I member 2 (Homo sapiens) (UniProt O75469); experiment: Human pregnane X receptor (PXR) small molecule agonists, qHTS assay (AID 1346982); further: nearly all actives have a fitted effect of over 35% in size
How it was run: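 Luminescence (ONE-Glo, 30 min RT) after 24 hr compound exposure of PXR-Luc HepG2 cells; cells rested 5 hr post-plating in 5% charcoal-stripped FBS medium.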

[17] = target: Nuclear receptor subfamily 1 group I member 2 (Rattus norvegicus) (UniProt Q9R1A7); experiment: Rat pregnane X receptor (rPXR) activation by small molecules, qHTS assay (AID 1346983); settings: rPXR luciferase reporter cells, One-Glo luminescence, 24 h; stronger effect = higher value; further: nearly all actives have a fitted effect of over 20% in size
How it was run: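 Luminescent readout (One-Glo luciferase, 30 min room temperature) followed 24 hr compound treatment at 37 C of rPXR cells plated 2,000 per well and preincubated 5hr; qHTS format with compounds delivered in DMSO.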

[18] = target: Nuclear receptor subfamily 1 group I member 2 (Homo sapiens) (UniProt O75469); experiment: CYP3A4 induction through human pregnane X receptor (PXR) by small molecules, qHTS assay (AID 1346984); further: nearly all actives have a fitted effect of over 40% in size
How it was run: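 DPX-2 reporter cells; 24h cpd, 37C; Luciferin-IPA 3uM final x3h; One-Glo 30 min RT; lumi read.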

[19] = target: Nuclear receptor subfamily 1 group I member 2 (Homo sapiens) (UniProt O75469); experiment: Human pregnane X receptor (PXR) activation by small molecules, qHTS assay (AID 1346985); further: nearly all actives have a fitted effect of over 40% in size
How it was run: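 DPX-2 cells (HepG2 co-transfected with a PXR response element and a CYP3A4-promoter luciferase construct) were seeded at 2,000 per well, rested 5 hr at 37C, then exposed to DMSO-dissolved compounds for 24 hr. Activation was read as luciferase luminescence.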

Sequence of Cytochrome P450 2C9 (Homo sapiens) (P11712 whole entry, looked up): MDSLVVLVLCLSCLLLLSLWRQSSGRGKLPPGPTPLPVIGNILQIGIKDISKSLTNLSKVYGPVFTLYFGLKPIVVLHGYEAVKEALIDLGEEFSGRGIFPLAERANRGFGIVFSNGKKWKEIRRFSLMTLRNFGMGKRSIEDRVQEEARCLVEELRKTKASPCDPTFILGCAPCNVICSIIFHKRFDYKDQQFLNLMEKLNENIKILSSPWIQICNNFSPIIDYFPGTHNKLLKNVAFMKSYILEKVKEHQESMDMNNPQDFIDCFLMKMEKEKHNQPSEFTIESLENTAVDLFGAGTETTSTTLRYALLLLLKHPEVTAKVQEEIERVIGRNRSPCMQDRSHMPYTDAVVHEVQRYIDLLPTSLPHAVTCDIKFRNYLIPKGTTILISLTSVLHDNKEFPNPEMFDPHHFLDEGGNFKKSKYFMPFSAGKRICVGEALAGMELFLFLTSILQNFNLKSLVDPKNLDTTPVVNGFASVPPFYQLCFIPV
Sequence of Cytochrome P450 1A2 (Homo sapiens) (P05177 whole entry, looked up): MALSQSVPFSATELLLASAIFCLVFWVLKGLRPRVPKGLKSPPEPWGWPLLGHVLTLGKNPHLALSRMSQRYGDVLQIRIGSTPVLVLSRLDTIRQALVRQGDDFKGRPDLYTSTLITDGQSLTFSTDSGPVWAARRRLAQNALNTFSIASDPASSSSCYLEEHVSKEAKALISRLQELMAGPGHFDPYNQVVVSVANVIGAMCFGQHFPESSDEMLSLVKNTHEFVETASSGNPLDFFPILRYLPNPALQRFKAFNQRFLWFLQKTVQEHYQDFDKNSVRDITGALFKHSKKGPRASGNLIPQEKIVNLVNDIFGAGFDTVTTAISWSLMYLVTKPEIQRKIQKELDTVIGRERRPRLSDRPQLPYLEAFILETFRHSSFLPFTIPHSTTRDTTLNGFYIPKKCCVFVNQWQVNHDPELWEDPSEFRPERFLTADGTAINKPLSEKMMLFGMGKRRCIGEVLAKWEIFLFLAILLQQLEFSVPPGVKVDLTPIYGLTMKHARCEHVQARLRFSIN
Sequence of Cytochrome P450 2D6 (Homo sapiens) (P10635 whole entry, looked up): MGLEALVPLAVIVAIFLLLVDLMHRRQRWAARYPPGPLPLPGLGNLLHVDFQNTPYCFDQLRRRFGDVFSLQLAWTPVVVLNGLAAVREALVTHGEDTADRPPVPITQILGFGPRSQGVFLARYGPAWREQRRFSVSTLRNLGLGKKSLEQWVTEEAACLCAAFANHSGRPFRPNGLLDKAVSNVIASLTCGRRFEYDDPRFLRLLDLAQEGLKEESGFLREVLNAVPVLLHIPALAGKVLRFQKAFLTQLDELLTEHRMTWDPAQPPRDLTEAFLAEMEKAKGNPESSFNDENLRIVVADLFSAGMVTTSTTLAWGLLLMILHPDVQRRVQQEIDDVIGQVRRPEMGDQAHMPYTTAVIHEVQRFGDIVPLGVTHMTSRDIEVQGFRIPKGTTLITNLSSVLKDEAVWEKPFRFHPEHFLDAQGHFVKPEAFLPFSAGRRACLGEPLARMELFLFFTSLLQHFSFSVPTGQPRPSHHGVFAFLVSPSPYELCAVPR
Sequence of Voltage-gated inwardly rectifying potassium channel KCNH2 (Homo sapiens) (Q12809 whole entry, looked up): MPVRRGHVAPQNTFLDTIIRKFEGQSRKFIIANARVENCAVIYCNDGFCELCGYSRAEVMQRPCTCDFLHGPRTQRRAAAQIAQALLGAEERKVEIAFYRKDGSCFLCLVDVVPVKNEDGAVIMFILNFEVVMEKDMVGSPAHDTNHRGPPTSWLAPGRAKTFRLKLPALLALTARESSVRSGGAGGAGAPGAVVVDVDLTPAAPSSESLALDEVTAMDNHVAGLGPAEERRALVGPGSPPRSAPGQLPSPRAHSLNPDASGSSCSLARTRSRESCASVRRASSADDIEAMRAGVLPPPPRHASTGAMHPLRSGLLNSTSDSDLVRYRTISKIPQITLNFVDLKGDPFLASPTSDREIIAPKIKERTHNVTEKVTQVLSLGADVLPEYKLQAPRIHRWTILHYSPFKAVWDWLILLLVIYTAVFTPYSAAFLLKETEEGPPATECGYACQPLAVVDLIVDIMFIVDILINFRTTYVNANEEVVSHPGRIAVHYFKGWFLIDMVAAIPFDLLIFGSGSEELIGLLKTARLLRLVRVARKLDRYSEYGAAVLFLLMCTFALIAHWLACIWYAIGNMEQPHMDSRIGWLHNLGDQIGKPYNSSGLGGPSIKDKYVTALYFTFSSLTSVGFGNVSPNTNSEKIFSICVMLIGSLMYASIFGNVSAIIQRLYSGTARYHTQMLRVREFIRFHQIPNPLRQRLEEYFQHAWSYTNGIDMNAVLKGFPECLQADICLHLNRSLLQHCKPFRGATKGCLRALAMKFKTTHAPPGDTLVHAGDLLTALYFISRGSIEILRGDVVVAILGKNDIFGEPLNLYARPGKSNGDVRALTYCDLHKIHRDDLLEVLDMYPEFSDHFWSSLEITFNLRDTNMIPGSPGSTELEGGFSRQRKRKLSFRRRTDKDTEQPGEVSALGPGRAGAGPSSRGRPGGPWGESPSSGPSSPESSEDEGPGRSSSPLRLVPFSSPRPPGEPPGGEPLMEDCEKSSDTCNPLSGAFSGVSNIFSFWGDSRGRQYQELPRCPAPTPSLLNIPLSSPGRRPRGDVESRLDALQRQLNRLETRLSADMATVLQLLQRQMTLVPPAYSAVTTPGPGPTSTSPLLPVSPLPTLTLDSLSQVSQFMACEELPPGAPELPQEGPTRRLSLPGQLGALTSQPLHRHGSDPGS
Sequence of Cytochrome P450 2C19 (Homo sapiens) (P33261 whole entry, looked up): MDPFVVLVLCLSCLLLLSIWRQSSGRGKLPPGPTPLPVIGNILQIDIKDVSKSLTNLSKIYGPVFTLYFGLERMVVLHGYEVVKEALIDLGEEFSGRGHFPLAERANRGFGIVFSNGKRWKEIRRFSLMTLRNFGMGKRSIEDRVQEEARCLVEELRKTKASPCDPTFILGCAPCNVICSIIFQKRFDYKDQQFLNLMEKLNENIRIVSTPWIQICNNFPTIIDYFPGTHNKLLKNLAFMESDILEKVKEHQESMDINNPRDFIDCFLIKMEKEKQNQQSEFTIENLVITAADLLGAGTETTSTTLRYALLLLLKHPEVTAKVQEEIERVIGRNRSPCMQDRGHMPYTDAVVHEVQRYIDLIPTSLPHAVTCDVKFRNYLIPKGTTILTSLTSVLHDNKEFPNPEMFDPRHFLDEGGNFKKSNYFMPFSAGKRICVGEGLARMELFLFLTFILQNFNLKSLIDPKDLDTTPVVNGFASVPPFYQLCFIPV
Sequence of Acetylcholinesterase (Homo sapiens) (P22303 whole entry, looked up): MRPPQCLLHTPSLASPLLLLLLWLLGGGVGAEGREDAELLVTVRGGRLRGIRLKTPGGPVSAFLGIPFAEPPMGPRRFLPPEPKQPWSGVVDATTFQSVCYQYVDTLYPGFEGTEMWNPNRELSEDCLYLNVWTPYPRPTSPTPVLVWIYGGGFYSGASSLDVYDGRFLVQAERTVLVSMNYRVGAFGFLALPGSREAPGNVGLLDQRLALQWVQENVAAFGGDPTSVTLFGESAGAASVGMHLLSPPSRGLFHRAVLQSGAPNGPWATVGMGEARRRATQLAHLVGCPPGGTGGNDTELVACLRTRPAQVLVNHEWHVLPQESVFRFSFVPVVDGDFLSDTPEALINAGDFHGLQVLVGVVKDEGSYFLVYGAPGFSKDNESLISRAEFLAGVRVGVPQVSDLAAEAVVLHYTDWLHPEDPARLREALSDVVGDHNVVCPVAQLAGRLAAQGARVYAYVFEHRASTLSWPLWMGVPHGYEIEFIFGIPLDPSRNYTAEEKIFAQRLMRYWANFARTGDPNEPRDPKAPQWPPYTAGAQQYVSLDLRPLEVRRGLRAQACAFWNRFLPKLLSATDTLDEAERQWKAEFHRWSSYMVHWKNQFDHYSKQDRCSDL
Sequence of Nuclear receptor subfamily 1 group I member 2 (Homo sapiens) (O75469 whole entry, looked up): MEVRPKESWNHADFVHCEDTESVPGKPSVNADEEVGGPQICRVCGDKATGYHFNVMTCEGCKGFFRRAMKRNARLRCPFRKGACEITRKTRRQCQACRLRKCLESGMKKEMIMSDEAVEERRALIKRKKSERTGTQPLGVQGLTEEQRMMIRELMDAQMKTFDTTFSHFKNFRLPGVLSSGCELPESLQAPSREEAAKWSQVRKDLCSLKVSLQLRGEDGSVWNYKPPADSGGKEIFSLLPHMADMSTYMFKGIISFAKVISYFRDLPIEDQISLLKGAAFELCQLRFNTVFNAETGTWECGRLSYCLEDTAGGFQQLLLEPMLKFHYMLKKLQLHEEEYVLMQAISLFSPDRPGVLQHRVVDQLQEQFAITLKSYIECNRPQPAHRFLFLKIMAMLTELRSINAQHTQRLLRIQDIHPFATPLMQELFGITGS
Sequence of Cytochrome P450 3A4 (Homo sapiens) (P08684 whole entry, looked up): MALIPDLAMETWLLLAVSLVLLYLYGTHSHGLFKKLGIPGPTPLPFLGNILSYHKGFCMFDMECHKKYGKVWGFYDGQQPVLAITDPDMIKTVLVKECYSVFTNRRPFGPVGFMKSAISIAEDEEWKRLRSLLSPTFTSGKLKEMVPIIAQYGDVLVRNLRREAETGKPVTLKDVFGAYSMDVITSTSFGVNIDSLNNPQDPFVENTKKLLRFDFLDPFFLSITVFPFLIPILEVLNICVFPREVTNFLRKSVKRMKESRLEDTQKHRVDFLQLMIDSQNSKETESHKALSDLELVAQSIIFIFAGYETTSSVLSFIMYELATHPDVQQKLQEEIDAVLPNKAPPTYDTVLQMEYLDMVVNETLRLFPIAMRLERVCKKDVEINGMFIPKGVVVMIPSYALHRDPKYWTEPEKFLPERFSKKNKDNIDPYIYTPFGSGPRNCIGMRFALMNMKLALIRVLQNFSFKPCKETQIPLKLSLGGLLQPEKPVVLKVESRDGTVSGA

Row | SMILES | Potency [1] | Potency [2] | Potency [3] | Potency [4] | Potency [5] | Potency [6] | Potency [7] | Potency [8] | Potency [9] | Potency [10] | Potency [11] | Potency [12] | Potency [13] | Potency [14] | Potency [15] | Potency [16] | max activation [17] | outcome [18] | Potency [19]
1 | Cc1ncc(C[n+]2csc(CCO)c2C)c(N)n1 | inactive | inactive | inactive | inactive | inactive | inactive |  |  |  |  |  |  |  |  |  |  |  |  | 
2 | Nc1ccccc1C(=O)OCC(O)CO (centres undefined) | inactive | inactive | inactive | inactive | inactive | inactive | inactive | inactive | inactive | inactive | inactive | inactive | inactive | inactive |  |  |  |  | 
3 | N#CC1(N=NC2(C#N)CCCCC2)CCCCC1 | inactive | inactive | inactive | inactive | inactive | 38.9 µM (active) | inactive | inactive | inactive | inactive |  | 5.03 µM (active) | 11.2 µM (active) | 11.2 µM (active) | inactive |  |  |  | 
4 | CCOP(=O)(SC(C)CC)N1CCSC1=O (centres undefined) | inactive | inactive | inactive | inactive | inactive | inactive | inactive | inactive | inactive | inactive |  | 79.6 µM (active) | 63.3 µM (active) |  | 35.6 µM (active) |  |  |  | 
5 | CCCN(CCC)C(=O)Cc1c(-c2ccc(Cl)cc2)nc2ccc(Cl)cn12 | inactive | inactive | 33.5 µM (active) | inactive |  |  | inactive |  | inactive | inactive |  |  | 9.77 µM (active) |  | 16.2 µM (active) |  |  |  | 
6 | CC1(C)[C@H](C(=O)O[C@H](C#N)c2cccc(Oc3ccccc3)c2)[C@@H]1C=C(Br)Br | inactive | inactive | inactive | inactive | inactive | inactive |  |  |  |  | inactive | 5.87 µM (active) and 7.1 µM (active) | 1.86 µM (active) and 3.99 µM (active) | inactive | inactive |  |  |  | 
7 | O=S(=O)(c1ccccc1)c1ccccc1 | inactive | inactive | inactive | inactive | inactive | inactive | inactive | inactive | inactive | inactive |  | 63.3 µM (active) | inactive | inactive | inactive |  |  |  | 
8 | COC1CC(=C(c2cccs2)c2cccs2)C[N+](C)(C)C1 (centres undefined) | inactive |  | inactive | inactive | inactive |  | inactive | inactive | inactive | inactive | 0.309 µM (active) |  | inactive | inactive | inactive | inactive | -1.69% | inactive | inactive
9 | CC(C)C1(C)N=C(c2ncccc2C(=O)O)NC1=O (centres undefined) | inactive | inactive | inactive | inactive | inactive | inactive | inactive | inactive | inactive | inactive |  | inactive | inactive | inactive | inactive |  |  |  | 
10 | CC(=O)NNc1ccccc1 | inactive | inactive |  | inactive | inactive | inactive |  |  |  |  |  |  |  |  |  |  |  |  | 
11 | CC(C)c1ccc(OP(=O)(Oc2ccc(C(C)C)cc2)Oc2ccc(C(C)C)cc2)cc1 | inactive | inactive | inactive | inactive | inactive | 17.5 µM (active) and 21.9 µM (active) | 35.8 µM (active) and 31.7 µM (active) | 28.5 µM (active) and 28.3 µM (active) |  | inactive |  | 3.58 µM (active) and 3.56 µM (active) and 2.83 µM (active) | 2.26 µM (active) and 3.17 µM (active) and 2.83 µM (active) | inactive | 22.6 µM (active) and 15.9 µM (active) and 17.8 µM (active) |  |  |  | 
12 | O=C(O)C(F)(F)C(F)(F)C(F)(F)C(F)(F)C(F)(F)F | inactive | inactive |  | inactive | inactive | inactive |  | inactive | inactive | inactive | inactive |  | 15.9 µM (active) | inactive |  | inactive |  |  | 
13 | CCCC(C)(COC(N)=O)COC(=O)NC(C)C (centres undefined) | inactive |  | inactive | inactive | inactive | inactive | inactive | inactive | inactive | inactive |  | 20 µM (active) and 8.71 µM (active) | inactive | inactive | inactive | inactive |  |  | 
14 | C=CCc1ccccc1O | inactive |  | inactive | inactive | inactive | inactive | inactive |  | inactive | inactive | inactive | inactive |  | inactive |  | inactive |  |  | 
15 | Clc1ccccc1 | 26.9 µM (active) |  | 9.55 µM (active) | inactive | 26.9 µM (active) | inactive | inactive |  | inactive | inactive | inactive |  | inactive | inactive | inactive |  |  |  | 
